Assay [1] deals with Albumin (Bos taurus) (UniProt P02769). As to the kind of experiment: bovine serum albumin binders on microarray, profiling panel, artefact control for SMM control protein annotation, biochemical, small-molecule microarray, Alexa647 label, 635/667 nm fluorescence (AID 1118).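 Further: score merges 667 nm emission intensity and signal-to-noise per printed compound spot.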 The conditions noted are these: BSA-A647 binding, fluorescence 635 nm, higher = more signal.
Assay [2] in a line: small-molecule microarray binders of probe aXIP, primary screen, biochemical, NeuroSMM set, 635/667 nm fluorescence (AID 1119).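 Further: probe is the protein aXip251-270 applied at 1 µg/mL to compound-printed slides; binding of probe to printed compounds measured as 667 nm fluorescence plus signal to noise.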 As to conditions: higher = more signal, called active from +8 up or from −8 down.
Assay [3] is described as follows: small-molecule binders of probe aNOTCH3, primary screen, biochemical, small-molecule microarray, 635/667 nm fluorescence (AID 1120).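 Further: probe is a biotin-tagged antibody raised against NOTCH3 rather than NOTCH3 protein; score merges spot fluorescence near 667 nm with spot signal to noise.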 As to conditions: higher = more signal.
A short description of assay [4]: small-molecule binders of probe aNOTCH2, primary screen, biochemical, small-molecule microarray, 635/667 nm fluorescence (AID 1121).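 Further: score merges feature fluorescence read at 667 nm with its signal to noise.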 As to conditions: higher = more signal.
The target of assay [5] is Carbonic anhydrase 2 (Homo sapiens) (UniProt P00918). The assay is described as follows: CAII small-molecule binders, profiling panel, biochemical, small-molecule microarray, Alexa647-labelled CAII (AID 1122). The conditions noted are these: CAII-A647 binding fluorescence, higher = more signal.
A short description of assay [6]: COS7 lysate on small-molecule microarray, probe aHis, 635 nm (AID 1123).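 Further: z-score combines 667nm fluorescence intensity with signal-to-noise per printed compound spot.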 The conditions noted are these: COS7 cell lysate, fluorescence, higher = more signal.
The nature of assay [7]: compound binding in COS7 lysate, probe aLAP1, primary screen, cell lysate, small-molecule microarray (AID 1124).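 Further: lysate comes from COS7 cells expressing LAP1 and is applied at 0.3 µg/mL; score merges spot fluorescence near 667 nm with signal-to-noise over triplicate slides.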 As to conditions: probe aLAP1, fluorescence, higher = more signal.
Assay [8] deals with Sam68 (KHDRBS1). The assay is described as follows: Sam68 small-molecule binders, primary screen, biochemical, small-molecule microarray, 635 nm fluorescence (AID 1125).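 Further: score merges 667 nm channel intensity with signal to noise over triplicate slides.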 The conditions noted are these: small-molecule microarray binding, higher = more signal.
Assay [9] deals with Chordin-like protein 2 (CHRDL2). The assay is described as follows: CHRDL2 small-molecule binders, primary screen, biochemical, small-molecule microarray, 635 nm fluorescence (AID 1126).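 Further: printed compound slides probed with Chrdl2 protein at 4 µg/mL for 1 h at 4 C; score merges 667 nm emission intensity with signal to noise over three replicate slides.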 As to conditions: small-molecule microarray binding, fluorescence 635 nm; higher = more signal.
In assay [10] the target is Concanavalin-A (Canavalia ensiformis) (UniProt P02866). As to the kind of experiment: ConA small-molecule binders, primary screen, artefact control for SMM control protein annotation, biochemical, small-molecule microarray, Alexa647 label, 635 nm (AID 1127).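 Further: z combines 667 nm emission intensity with signal-to-noise across three replicate slides.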 As to conditions: ConA-A647 binding fluorescence, higher = more signal.
Concanavalin-A (Canavalia ensiformis), sequence (P02866 whole entry, looked up): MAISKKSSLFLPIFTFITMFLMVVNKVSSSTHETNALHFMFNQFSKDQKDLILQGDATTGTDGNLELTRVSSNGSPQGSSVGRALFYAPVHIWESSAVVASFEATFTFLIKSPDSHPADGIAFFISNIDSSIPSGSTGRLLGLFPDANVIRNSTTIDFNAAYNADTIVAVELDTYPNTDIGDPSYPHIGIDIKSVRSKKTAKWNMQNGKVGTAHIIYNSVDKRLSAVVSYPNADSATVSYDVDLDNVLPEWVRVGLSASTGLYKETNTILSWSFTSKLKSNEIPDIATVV
Assay [11] in a line: anti-His antibody binders, primary screen, artefact control for SMM control protein annotation, biochemical, small-molecule microarray, 635 nm fluorescence (AID 1128).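 Further: score merges feature fluorescence with signal-to-noise for each printed compound spot.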 As to conditions: anti-His Alexa647 antibody binding, higher = more signal.
In assay [12] the test system is Human papillomavirus type 1a E7 protein (residues 1-88). The assay is described as follows: HPV1a E7 small-molecule binders, primary screen, biochemical, small-molecule microarray, residues 1-88, 635 nm (AID 1129). The conditions noted are these: small-molecule microarray binding, fluorescence 635 nm; higher = more signal.
Assay [13] addresses Focal adhesion kinase 1 (Homo sapiens) (UniProt Q05397). As to the kind of experiment: small-molecule microarray binders of FAK, primary screen, biochemical, 635/667 nm fluorescence, BSA, DTT (AID 1130).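 Further: composite of spot emission at 667 nm and signal to noise over triplicate slides.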 As to conditions: PTK2 binding, 635 nm fluorescence, higher = more signal.
Assay [14] concerns Fibrinogen (Alexa647-labelled). The assay is described as follows: fibrinogen binders on compound microarrays, profiling panel, artefact control for SMM control-protein annotation, biochemical, small-molecule microarray, 635/667 nm fluorescence (AID 1131).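 Further: z-score merges 667 nm fluorescence with per-spot signal-to-noise over triplicate slides.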 The conditions noted are these: fibrinogen-A647 binding fluorescence, higher = more signal.
Assay [15] has as its target Follistatin (Homo sapiens) (UniProt P19883). The assay is described as follows: follistatin binders on small-molecule microarrays, primary screen, biochemical, small-molecule microarray, 635/667 nm fluorescence (AID 1132). As to conditions: FST binding, 635 nm fluorescence, higher = more signal.
Assay [16] concerns the target Fibroblast growth factor 2 (Homo sapiens) (UniProt P09038). As to the kind of experiment: FGF2 binders on small-molecule microarrays, primary screen, biochemical, small-molecule microarray, 635/667 nm fluorescence (AID 1133). The conditions noted are these: small-molecule microarray binding, FGF2, fluorescence 635/667; higher = more signal.
Assay [17] in a line: mitochondrial membrane potential change in A549 cells, profiling panel, cell-based, JC-1 fluorescence, basal, 24 h, 100 nL (AID 1138).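 Further: A549 lung adenocarcinoma cells under basal conditions with no added stimulus; test concentration not given here.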 As to conditions: higher = more signal.
The test system of assay [18] is Lefty1. As to the kind of experiment: Lefty1 binders on small-molecule microarrays, primary screen, biochemical, small-molecule microarray, 635/667 nm fluorescence (AID 1139). The conditions noted are these: small-molecule microarray binding, fluorescence 635/667; higher = more signal.
Assay [19] has as its system wheat germ agglutinin (Triticum aestivum), Alexa647-labelled. As to the kind of experiment: wheat germ agglutinin binders on compound microarrays, profiling panel, artefact control for SMM control-protein annotation, biochemical, small-molecule microarray, 635/667 nm fluorescence (AID 1140).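 Further: score merges 667 nm feature emission with signal to noise over triplicate slides.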 The conditions noted are these: WGA-A647 binding, 635 nm fluorescence, higher = more signal.

Assay [20] has as its target Luciferin 4-monooxygenase (Photinus pyralis) (UniProt P08659). The assay is described as follows: firefly luciferase enzyme inhibitors, primary screen, biochemical, luminescence, purified enzyme, 2006 set (AID 1141).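 Further: cell-free assay with purified firefly luciferase at 100 ng per well in PBS; test concentration not given here.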 The conditions noted are these: SteadyGlo luminescence, 30 min, higher = more signal, called active from +8 up or from −8 down.

Active and inactive are the calls of the source.

Focal adhesion kinase 1 (Homo sapiens), sequence (Q05397 whole entry, looked up): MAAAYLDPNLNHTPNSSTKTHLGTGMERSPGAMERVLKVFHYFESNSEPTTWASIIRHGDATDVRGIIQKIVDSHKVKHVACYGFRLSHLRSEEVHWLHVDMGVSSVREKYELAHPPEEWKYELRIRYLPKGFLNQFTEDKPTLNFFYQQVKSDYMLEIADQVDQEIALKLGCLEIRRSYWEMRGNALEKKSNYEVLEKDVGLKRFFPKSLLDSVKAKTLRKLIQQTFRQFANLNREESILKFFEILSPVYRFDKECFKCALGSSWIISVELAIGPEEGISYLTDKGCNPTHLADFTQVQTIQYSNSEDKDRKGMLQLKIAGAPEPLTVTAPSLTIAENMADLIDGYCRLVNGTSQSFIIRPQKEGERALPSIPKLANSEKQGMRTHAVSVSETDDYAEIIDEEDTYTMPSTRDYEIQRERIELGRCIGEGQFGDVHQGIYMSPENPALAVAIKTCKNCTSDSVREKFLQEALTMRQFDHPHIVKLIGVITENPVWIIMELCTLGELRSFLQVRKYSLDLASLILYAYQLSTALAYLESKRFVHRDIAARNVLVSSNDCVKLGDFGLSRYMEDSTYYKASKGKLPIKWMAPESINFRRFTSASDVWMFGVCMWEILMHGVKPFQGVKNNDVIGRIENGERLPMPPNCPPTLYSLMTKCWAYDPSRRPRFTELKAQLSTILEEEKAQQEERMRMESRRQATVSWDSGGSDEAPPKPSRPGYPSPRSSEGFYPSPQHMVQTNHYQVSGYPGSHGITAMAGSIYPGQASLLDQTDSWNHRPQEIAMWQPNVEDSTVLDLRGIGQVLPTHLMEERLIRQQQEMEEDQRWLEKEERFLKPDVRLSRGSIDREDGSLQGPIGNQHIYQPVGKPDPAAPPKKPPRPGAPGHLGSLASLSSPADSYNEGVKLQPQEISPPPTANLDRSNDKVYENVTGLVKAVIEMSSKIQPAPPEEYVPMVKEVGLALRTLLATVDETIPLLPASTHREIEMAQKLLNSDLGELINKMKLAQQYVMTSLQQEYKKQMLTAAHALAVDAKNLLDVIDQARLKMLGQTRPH
Fibroblast growth factor 2 (Homo sapiens), sequence (P09038 whole entry, looked up): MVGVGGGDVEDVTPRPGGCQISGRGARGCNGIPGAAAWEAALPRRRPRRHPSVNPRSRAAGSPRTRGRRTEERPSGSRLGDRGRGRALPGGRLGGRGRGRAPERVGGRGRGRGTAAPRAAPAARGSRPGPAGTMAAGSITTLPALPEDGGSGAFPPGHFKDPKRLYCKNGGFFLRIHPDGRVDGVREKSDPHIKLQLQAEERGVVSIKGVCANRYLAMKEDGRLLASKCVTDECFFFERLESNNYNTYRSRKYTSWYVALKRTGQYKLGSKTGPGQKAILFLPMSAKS
Follistatin (Homo sapiens), sequence (P19883 whole entry, looked up): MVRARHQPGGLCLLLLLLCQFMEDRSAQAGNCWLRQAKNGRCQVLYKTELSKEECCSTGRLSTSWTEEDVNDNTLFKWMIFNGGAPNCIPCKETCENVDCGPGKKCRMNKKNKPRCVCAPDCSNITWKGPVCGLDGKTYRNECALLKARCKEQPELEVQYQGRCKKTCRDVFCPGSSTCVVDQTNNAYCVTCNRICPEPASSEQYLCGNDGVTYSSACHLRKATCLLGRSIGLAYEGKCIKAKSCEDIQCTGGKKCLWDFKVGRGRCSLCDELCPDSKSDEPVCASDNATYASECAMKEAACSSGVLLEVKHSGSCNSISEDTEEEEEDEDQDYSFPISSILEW
Luciferin 4-monooxygenase (Photinus pyralis), sequence (P08659 whole entry, looked up): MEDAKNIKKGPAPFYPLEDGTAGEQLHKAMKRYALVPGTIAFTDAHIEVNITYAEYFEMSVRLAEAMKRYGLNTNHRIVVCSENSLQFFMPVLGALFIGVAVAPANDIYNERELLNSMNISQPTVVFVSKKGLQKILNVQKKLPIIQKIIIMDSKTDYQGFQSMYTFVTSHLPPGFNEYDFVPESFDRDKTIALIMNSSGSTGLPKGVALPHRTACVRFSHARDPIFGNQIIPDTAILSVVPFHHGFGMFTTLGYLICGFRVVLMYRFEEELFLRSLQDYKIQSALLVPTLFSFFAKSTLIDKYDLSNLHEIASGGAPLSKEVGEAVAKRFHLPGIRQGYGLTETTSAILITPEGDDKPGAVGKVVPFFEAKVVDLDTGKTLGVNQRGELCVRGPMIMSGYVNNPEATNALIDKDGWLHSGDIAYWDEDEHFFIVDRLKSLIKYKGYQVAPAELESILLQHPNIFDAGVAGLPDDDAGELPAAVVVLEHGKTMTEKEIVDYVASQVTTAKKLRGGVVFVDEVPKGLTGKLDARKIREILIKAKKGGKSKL
Albumin (Bos taurus), sequence (P02769 whole entry, looked up): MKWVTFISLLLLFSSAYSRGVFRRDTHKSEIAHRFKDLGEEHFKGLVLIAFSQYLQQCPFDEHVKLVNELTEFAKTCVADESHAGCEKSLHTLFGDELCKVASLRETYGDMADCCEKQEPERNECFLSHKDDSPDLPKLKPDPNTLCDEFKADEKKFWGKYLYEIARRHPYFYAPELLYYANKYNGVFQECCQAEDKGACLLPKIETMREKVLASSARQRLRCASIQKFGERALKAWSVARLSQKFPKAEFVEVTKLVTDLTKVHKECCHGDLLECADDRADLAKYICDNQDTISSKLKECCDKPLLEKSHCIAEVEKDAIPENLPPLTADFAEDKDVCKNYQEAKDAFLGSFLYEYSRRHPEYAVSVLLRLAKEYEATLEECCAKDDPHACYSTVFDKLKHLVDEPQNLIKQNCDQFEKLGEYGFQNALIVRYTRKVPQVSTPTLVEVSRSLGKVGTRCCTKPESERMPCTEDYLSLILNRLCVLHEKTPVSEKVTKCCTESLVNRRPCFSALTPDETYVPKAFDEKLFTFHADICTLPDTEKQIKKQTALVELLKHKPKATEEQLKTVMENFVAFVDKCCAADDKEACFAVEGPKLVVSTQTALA

In the case of `C=CC[C@@H]1C=C[C@H](ON=C(C)CCN2CCCCc3nc(C)c(C)cc32)[C@@H](CO)O1`, the composite z-score in [1] was 0.0868; in assay [3], -0.0304; in [4], -0.14; in assay [5], 0.226; in assay [6], 0.588; in [7] it was 0.155. Also, the composite z-score in assay [8] was 0.972; in assay [9] it was 1.47; in assay [10], -0.223; in assay [11], -0.833; in assay [12], -0.0192; in assay [13], 0.499. The composite z-score was found to be 0.635 in assay [14]; 1.39 in assay [15]; 1.36 in assay [16]; 1.56 in [18]; 0.607 in assay [19]. Further, the composite Z-score in [2] was 0.325 (inactive). The z-score is 0.143 in [17] and 1.38 (inactive) in assay [20].

For `CON=C1c2cc(OC)ccc2O[C@H](c2cccc(OC)c2)[C@H]1O`, the composite z-score in [1] was -0.181; in assay [3] it was 0.123; in [4], 0.0267; in assay [5] it was 0.11; in [6], 0.275; in assay [7] it was 0.332. For the same compound, the composite z-score in [8] amounted to 0.415; in [9], 0.707; in assay [10], 0.267; in [11] it was 0.293; in assay [12] it was 0.416; in assay [13], 0.197. Besides, the composite z-score stood at 0.273 in [14]; 0.587 in assay [15]; 0.675 in assay [16]; 0.6 in assay [18]; 0.208 in assay [19]. Besides, the composite Z-score in assay [2] was 0.133 (inactive). For the same compound, the z-score in assay [17] is 0.314; in assay [20], -2.9 (inactive).

Regarding `CON=C[C@@H](OC)[C@H](C)C=CCC(=O)OC`, the composite z-score in assay [1] is -0.518; in assay [3], -0.0014; in assay [4], -0.201; in [5], -0.312; in assay [6], 0.157; in [7], -0.195. Besides, the composite z-score was -0.258 in [8]; 0.231 in assay [9]; -0.105 in assay [10]; 1.66 in assay [11]; 0.158 in assay [12]; -0.069 in assay [13]. Further, the composite z-score in [14] was -1.5; in assay [15], 0.0902; in assay [16] it was 0.0231; in assay [18] it was 0.0713; in assay [19], -0.115. Further, the composite Z-score in assay [2] is 0.0575 (inactive). For the same compound, the z-score in [17] was -0.223; in assay [20], -0.982 (inactive).

For the compound `CO[C@@H](C(C)C)[C@@H](C)C1OC(=O)CC1O` (stereo not given in full), the composite z-score was -0.145 in assay [1]; -0.159 in assay [3]; -0.166 in [4]; -0.169 in assay [5]; -0.18 in assay [6]; -0.542 in assay [7]. For the same compound, the composite z-score in assay [8] was -0.22; in assay [9] it was -0.598; in assay [10], -0.347; in assay [11], -0.647; in [12] it was -0.579; in assay [13], 0.0539. Also, the composite z-score in assay [14] is -1.29; in assay [15], -0.989; in assay [16], -0.278; in assay [18] it was -0.633; in [19], -0.282. The composite Z-score in assay [2] is 0.0923 (inactive). In addition, the z-score is 0.000179 in assay [17] and 0.159 (inactive) in assay [20].

As to `C=CC[C@@H]1C=C[C@H](ON=CC[C@@H]2C=C[C@H](OC(C)=O)[C@@H](COC(C)=O)O2)[C@@H](CO)O1`, the composite z-score in assay [1] is 0.0919; in [3], 0.164; in [4], 0.0219; in [5], 0.197; in assay [6], 0.312; in [7], 0.0839. Also, the composite z-score in assay [8] is 1.29; in assay [9] it was 0.441; in assay [10] it was 0.823; in assay [11], 1.37; in [12] it was 0.915; in assay [13] it was -0.0825. Besides, the composite z-score was determined as 0.991 in assay [14]; 0.538 in assay [15]; 0.945 in [16]; 0.918 in [18]; 0.566 in assay [19]. Further, in [2], the composite Z-score was -0.0027 (inactive). Besides, the z-score in [17] was -0.0536; in assay [20] it was 0.328 (inactive).

Consider `COC(=O)CC=C[C@@H](C)[C@@H](C=NOC[C@@H](O)[C@H]1O[C@@H]2OC(C)(C)O[C@@H]2[C@H]1O)OC`, for which the composite z-score is -0.0287 in assay [1]; -0.0647 in assay [3]; -0.13 in assay [4]; -0.131 in [5]; -0.104 in assay [6]; 0.149 in [7]. Besides, the composite z-score in assay [8] came to 0.444; in [9], 0.744; in [10] it was 0.333; in [11], 1.57; in assay [12], 0.612; in assay [13] it was 0.167. Further, the composite z-score in [14] stood at 0.0843; in [15], 0.834; in assay [16] it was 0.943; in assay [18], 0.59; in assay [19], 0.006. In assay [2], the composite Z-score is -0.931 (inactive). The figures for the z-score in assay [17] and in assay [20] were 0.0187 and -0.512 (inactive), respectively.

Values taken from PubChem BioAssay.
